# Screens (PubChem)
# L major viab = reduces viability of Leishmania major promastigotes | resazurin fluorescence viability | inhibition, % at 10 µM | 9% of 200,000 active | AID 1063; in the data active = inhibition above about 50%;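 note: promastigotes grown with compound for 44 hours at 28 °C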
# ROMK mod = human ROMK K+ channel modulation, primary screen; Tet-inducible ROMK, thallium flux fluorescence; actives lie on both sides; P48048; 2% of 130,000 active; AID 1918; B-score at 10 µM;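 active = signal ratio slope over the read window, or its plate-corrected B-score, at least 3 SD from the plate mean, either direction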;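 note: B-score of the F/F0 ratio slope over 7 to 12 s after thallium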
# Target sequence (P48048 whole entry, looked up): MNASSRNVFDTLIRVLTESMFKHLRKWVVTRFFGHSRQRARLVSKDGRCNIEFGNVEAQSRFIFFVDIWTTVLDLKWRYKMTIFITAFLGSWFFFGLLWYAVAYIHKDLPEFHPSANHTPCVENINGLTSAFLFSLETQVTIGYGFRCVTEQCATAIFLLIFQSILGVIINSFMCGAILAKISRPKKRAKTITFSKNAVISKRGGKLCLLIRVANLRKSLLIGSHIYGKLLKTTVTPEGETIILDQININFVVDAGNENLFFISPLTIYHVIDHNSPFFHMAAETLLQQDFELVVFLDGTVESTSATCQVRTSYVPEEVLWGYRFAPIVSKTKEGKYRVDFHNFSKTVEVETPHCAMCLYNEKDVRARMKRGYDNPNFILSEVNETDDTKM
# Calpain2 inh = calpain II (pig) inhibition; purified calpain II, fluorogenic peptide substrate, 30 min; inhibition, % at 16 µM; 0.37% of 220,000 active;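 active = inhibition above about 50%, limit read from the data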
# WT yeast gro inh = growth inhibition of WT yeast, mitochondrial fusion screen; inhibition, % at 10 µM; mitochondrial fusion phenotypic screen, WT strain; 2.1% of 190,000 active; AID 1362; in the data active = inhibition above about 58%; tested in S. cerevisiae
# Cl transport mod = KCC2 (human) Cl- transport modulation. KCC2 cells, thallium flux FluoZin-2 fluorescence. B-score of Tl+ flux slope (higher = more flux/activation; lower = inhibition) at 10 µM. 2.2% of 190,000 active;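 active = thallium flux slope and its plate-corrected score both differing from the plate sample mean at a set confidence after two filtering rounds, in either direction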;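 note: slope of fluorescence scaled to starting intensity during 10 to 20 s after thallium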
# * = called active by the depositor; i = inactive; nt = no result shown. Most compounds without a hit are left out; they make up all but 12% or so of the library.
SMILES,L major viab,ROMK mod,Calpain2 inh,WT yeast gro inh,Cl transport mod
COc1ccc(NC(=O)C2=C(C)C(=O)OC23CCC(C)CC3)c(OC)c1 (stereo not drawn),11,nt,-9,8,0.36
Cc1nc(N2CCN(Cc3ccc4c(c3)OCO4)CC2)nc2c1C(=O)CC(c1ccco1)C2 (stereo not drawn),12,nt,67*,19,-0.01
CC1(c2ccc(OCC#N)cc2)C=C(c2ccc(OCC#N)cc2)n2nc(C(F)(F)F)nc2N1 (stereo not drawn),97*,nt,2,-1,0.32
CCN1/C(=C/c2ccc3cc(C)ccc3[n+]2C)Sc2ccc3sccc3c21,101*,-1.3,-73,95*,0.055
COc1ccc(-c2csc3nc(C)nc(N4CCC(C)CC4)c23)cc1OC,90*,1.8,-7,63*,0.59
COC(=O)Nc1ccc(S(=O)(=O)N2CCCC(C(=O)N3CCN(C)CC3)C2)cc1 (stereo not drawn),nt,nt,0,nt,0.036
CCc1ccccc1NC(=O)c1ccc([N+](=O)[O-])s1,100*,-1.2,13,19,0.44
Cn1c(-c2cc(Cl)ccc2O)nc2c1c(=O)[nH]c(=O)n2Cc1ccccc1,54*,0.77,i,8,0.79
c1ccc(CCNc2nc(-c3ccccn3)cs2)cc1,100*,-0.11,15,65,-0.48
COc1ccc(CN2CCS(=O)(=O)CC2)cc1OC,-6,-0.68,7,0,nt
O=C(NC(CC(=O)N1CCN(c2ccc([N+](=O)[O-])cc2)CC1)c1ccccc1)c1ccccc1Cl (stereo not drawn),83*,-0.45,-33,-4,-0.54
COc1ccc(Cl)cc1NC(=O)CCc1nc(-c2ccccc2F)no1,4,-0.24,28,24,-0.29
c1ccc(CCNc2nc(-c3cccnc3)cs2)cc1,13,nt,1,1,nt
CC1CN(C2CCN(S(=O)(=O)Cc3ccccc3)CC2)CC(C)O1 (stereo not drawn),91*,0.82,11,-2,nt
CCn1c(/C=C/N(C(C)=O)c2ccccc2)[n+](CC)c2ccc(Cl)cc21,18,0.028,11,1,-0.034
S=C1SCN(Cc2ccccn2)CN1Cc1ccco1,80*,nt,-33,19,0.1
CC(C)(C)NC(=O)NC(=O)CSc1nncs1,-4,0.34,6,2,-0.89
COc1ccc(Br)cc1CN1CCCCCCC1,21,0.32,9,4,1.3
COc1ccc2nc(C)cc(SCC(=O)N/N=C/c3ccc(O)cc3O)c2c1,98*,nt,-10,0,-0.1
COc1cccc(OCC(O)CN2CCN(c3ccccc3)CC2)c1 (stereo not drawn),nt,nt,18,nt,nt
Cc1ccc(C(=O)Nc2cnc3ccccc3c2)cc1,-1,nt,16,3,-0.04
CC1(c2nnc(-c3ccccc3)o2)CC(c2ccncc2)=NO1 (stereo not drawn),nt,nt,6,nt,1.3
CCOc1ccc(-c2nc(N)ncc2Oc2ccccc2Br)c(O)c1,17,1.6,0,92*,0.016
Cc1ccccc1C(=O)NNC(=S)NC(=O)COc1ccccc1,4,1.8,9,-12,19*
CCOC(=O)c1c(NC(=O)C2COc3ccccc3O2)sc2c1CC(C)(C)NC2(C)C (stereo not drawn),99*,nt,43,48,0.76
SMILES,L major viab,ROMK mod,Calpain2 inh,WT yeast gro inh,Cl transport mod
COc1cnc(-c2ccccn2)nc1Oc1ccccc1,9,0.0025,-14,-2,nt
COc1ccc(C(=O)CSc2nnc(-c3ccco3)c(-c3ccco3)n2)cc1,99*,-0.81,-5,9,-0.75
C/C(=N\NC(=O)CNC(=O)c1ccc2c(c1)OCO2)c1ccco1,53*,0.38,7,-15,1.7
COc1ccc(C2C(C#N)=C(N)Oc3cc4c(cc32)OCO4)cc1 (stereo not drawn),96*,nt,-9,1,-0.04
O=C(Nc1ncccn1)c1ccc([N+](=O)[O-])cc1,-2,0.36,-14,0,0.095
S=C(NCCCc1ccccc1)Nc1ccccc1Cl,17,-0.059,43,68*,-2.1
COc1ccc(-c2cc(C(F)(F)F)n3nc(C(=O)NCCCN4CCOCC4)cc3n2)cc1,57*,-0.72,i,-10,0.57
CCCn1c(=N)c(C(=O)NC2CCCC2)cc2c(=O)n3cccc(C)c3nc21,58*,-0.89,i,-12,-0.33
COc1ccc(-c2cc(C(F)F)n3ncc(C(=O)N4CCCCC4)c3n2)cc1,100*,nt,-234,1,0.0093
CCC(C)NC(=O)CSc1nnc(-c2c[nH]c3ccccc23)o1 (stereo not drawn),-14,-0.0071,-17,-6,-2.4
Fc1ccc(-c2csc3ncnc(Nc4ccc(N5CCOCC5)cc4)c23)cc1,65*,nt,-5,38,0.017
O=C(O)/C=C/c1ccc2ccccc2n1,-3,nt,-18,-32,1.8
COc1cc(/C=N/NC(=O)c2ccoc2C)cc(OC)c1O,47,1.3,-8,-7,0.013
CCN(CC)CCNC(=O)c1ccc(NC(C)=O)cc1,15,-1.3,-9,-7,0.86
O=C(CNC(=O)c1ccccc1)OCc1cccc(Br)c1,-8,-0.91,8,8,-0.83
CCOC(=O)c1sc2ncn(/N=C/c3ccc(O)cc3)c(=O)c2c1C,94*,-0.069,7,36,0.3
CCOC(=O)C1(Cc2ccccc2Cl)CCN(Cc2csc(C(C)=O)c2)CC1,90*,-1.3,-20,20,nt
Cc1ccc(Nc2nnc(C(C)(C)C)c(=O)n2N)cc1,-6,nt,0,-3,-0.49
Cc1ccc(NC(=O)CSc2nnc(-c3ccco3)c(-c3ccco3)n2)cc1,96*,nt,-70,1,-0.95
CC1CN(Cc2nc3c(c(=O)n(C)c(=O)n3C)n2Cc2ccc(Cl)cc2)CC(C)O1 (stereo not drawn),nt,nt,nt,16,nt
Cc1ccc(N2CCN(C(=O)c3ccccc3F)CC2)c(C)c1,-6,nt,-4,40,-0.14
N#CC(C#N)=CNc1cccnc1,nt,nt,-6,nt,nt
CCOc1ccc(-n2c(COc3ccc(C)cc3)nnc2SCC(N)=O)cc1,-4,1.1,17,18,1.3
CC1=NNC(=O)C1CC(=O)N/N=C(\C)c1cccs1 (stereo not drawn),-3,-0.25,-22,-9,-0.13
O=C(c1cccc(S(=O)(=O)N2CCc3ccccc3C2)c1)N1CCN(c2ccc(O)cc2)CC1,65*,-0.099,-24,1,-1.4
Cc1[nH]nc(SCC(=O)NCCc2ccccc2)c1[N+](=O)[O-],-8,nt,0,-15,-1
Cc1cnc(C(=O)OCC(=O)N(Cc2ccccc2)C(C)C)cn1,-2,-0.48,25,15,0.32
CCNC(=O)COc1cccc(C(=O)NCc2ccccc2)c1,51*,0.32,-1,-8,-0.042
CCCCNCC(O)(c1ccc(Cl)cc1)c1ccc(Cl)cc1,90*,-0.97,8,19,-0.41
O=Cc1ccc(Oc2ncccn2)cc1,-4,-0.35,6,-9,-0.13
